In the library only some 4.2% were active in any assay of this set; here they are far more common.
AHR act – activates the human aryl hydrocarbon receptor. P35869. activation, % at 5 µM. AHR-responsive luciferase reporter cells, luminescence. actives 2.5% (n = 320,000); in the data active = activation above about 47%
Target sequence (P35869 whole entry, looked up): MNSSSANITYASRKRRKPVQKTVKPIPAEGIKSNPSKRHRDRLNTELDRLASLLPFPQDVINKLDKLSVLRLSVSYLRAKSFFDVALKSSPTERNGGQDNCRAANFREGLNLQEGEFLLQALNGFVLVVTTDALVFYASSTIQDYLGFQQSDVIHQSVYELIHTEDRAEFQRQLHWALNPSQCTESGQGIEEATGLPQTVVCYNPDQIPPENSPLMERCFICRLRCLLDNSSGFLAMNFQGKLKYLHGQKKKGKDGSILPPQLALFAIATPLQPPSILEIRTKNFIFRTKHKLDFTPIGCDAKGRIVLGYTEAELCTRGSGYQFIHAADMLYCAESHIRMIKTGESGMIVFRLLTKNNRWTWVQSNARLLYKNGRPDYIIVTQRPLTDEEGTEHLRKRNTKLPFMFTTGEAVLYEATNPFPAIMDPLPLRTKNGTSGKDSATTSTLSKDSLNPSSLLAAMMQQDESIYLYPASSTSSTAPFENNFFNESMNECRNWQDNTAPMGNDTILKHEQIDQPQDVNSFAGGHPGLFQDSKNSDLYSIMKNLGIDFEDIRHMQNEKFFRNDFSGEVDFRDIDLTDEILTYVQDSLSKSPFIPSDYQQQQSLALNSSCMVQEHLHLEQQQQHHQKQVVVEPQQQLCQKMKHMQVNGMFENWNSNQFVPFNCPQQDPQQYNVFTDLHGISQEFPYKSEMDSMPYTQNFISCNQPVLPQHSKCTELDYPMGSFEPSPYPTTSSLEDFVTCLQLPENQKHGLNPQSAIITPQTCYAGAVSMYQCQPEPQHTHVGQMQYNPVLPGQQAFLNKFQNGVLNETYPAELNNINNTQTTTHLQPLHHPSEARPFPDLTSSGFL
esBAF inh – inhibitors of esBAF chromatin remodeling in mouse ES cells. Bmi1-luciferase knock-in reporter, 24 h; 100% = twice the neutral-well signal. reporter increase, % at 12.5 µM. actives 2% (n = 350,000). AID 602393; in the data active = activation above about 40%; inconclusive = no clear call, values can overlap the other calls;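 note: a rise in the Bmi1 reporter signal indicates esBAF inhibition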
Wnt bcat act – Wnt/beta-catenin pathway activation. Wnt/beta-catenin reporter cell assay, activator, plate reader. activation, % at 9.35 µM. actives 1.2% (n = 300,000). AID 743398; in the data active = activation above about 30%, passing the limit was not always enough; inconclusive = no clear call, values can overlap the other calls
GAA850 FXN act – activators of GAA850 frataxin (FXN) promoter. AID 540364. actives 0.56% (n = 360,000). activation, % at 6 µM. HEK293 lucGAA850 FXN promoter luciferase reporter, 24 h; percent of 10 µM SAHA response;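 active = activation above the average of all compounds screened plus 3 SD, cutoff fixed separately per campaign, cut at about 7.5% in these data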
MITF act – MITF TRPM1 promoter activation in melanoma cells; SK-MEL-5 TRPM1-promoter luciferase, 24 h; % of positive control, neutral wells = 0; activation, % at 12.5 µM; actives 0.75% (n = 300,000); AID 588334;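 active = mean activation of at least 80% with every replicate also reaching 80%; inconclusive = mean reaches 80% but some replicate falls short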
esBAF Ring1 qPCR – confirmation of esBAF inhibitors: Ring1 de-repression in mouse ESCs. shares compounds with esBAF inh. mouse ESC E14, Ring1 mRNA RT-qPCR fold change. fold change at 33 µM. 550 tested, under 10 active;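 active = Ring1 gene expression raised more than 2-fold over untreated cells in both replicates at either tested dose; inconclusive = only one replicate above 2-fold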;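 note: Ring1 transcript normalised to actin housekeeping signal by TaqMan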
Fgf4 repress – confirmation of esBAF inhibitors: Fgf4 repression in mouse ESCs | actives 4% (n = 550) | mouse ESC E14, Fgf4 mRNA qPCR fold change; stronger effect = lower value | shares compounds with esBAF inh | AID 743177 | Fgf4 expression fold change at 33 µM;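 active = Fgf4 expression under 0.8 fold of control in both repeat measurements at one or both tested doses; inconclusive = under 0.8 fold in just a single repeat measurement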;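 note: Fgf4 transcript normalised to actin in duplex TaqMan qPCR; cells exposed to compound for 24 h before lysis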
Bmi1 derepress – esBAF inhibition confirmed by Bmi1 de-repression; 550 tested, under 10 active; mouse ESE14 ES cells, Bmi1 mRNA qPCR fold; stronger effect = higher value; fold change at 33 µM; shares compounds with esBAF inh;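 active = Bmi1 expression fold change above 6 at either tested concentration, seen in replicate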
A549 cytotox – cytotoxicity in A549 cells | shares compounds with esBAF inh | plate reader | cell viability change % (negative = cytotoxic), % at 25 µM, hits read low | 550 tested, under 10 active; call rule not given here
HepG2 cytotox SP – HepG2 cell cytotoxicity at single point | shares compounds with esBAF inh | plate reader; stronger effect = lower value | activity change, negative = inhibition, % at 25 µM | actives 4% (n = 550) | AID 743189; in the data active = activity change below about -50%
HEK293 tox SP – HEK293 cell cytotoxicity at single point; shares compounds with esBAF inh; plate reader; activity change, negative = inhibition, % at 25 µM, hits read low; actives 3% (n = 550); AID 743190; in the data active = activity change below about -38%, passing the limit was not always enough
Of the large screens only hits and unclear results are named; the others gave an inactive call (follow-up assays come after a bar, where shown).

COc1cc(C)ccc1OCc1cc(C(=O)N2CCN(C3CCCCC3)CC2)no1	esBAF inh 61 | esBAF Ring1 qPCR inactive | Fgf4 repress inactive | Bmi1 derepress inactive | A549 cytotox inactive | HepG2 cytotox SP inactive | HEK293 tox SP inactive
COc1ccccc1C(=O)Nc1ccc2c(c1)C(=O)N(C)[C@@H]1CC[C@H](CC(=O)NCCc3ccncc3)O[C@H]1CO2	none (no result: AHR act, Wnt bcat act, GAA850 FXN act, MITF act)
COc1cccc(CN(C)C(=O)c2ccc(COc3ccc(Cl)cc3)cc2)c1OC	esBAF inh 59, MITF act inconclusive | esBAF Ring1 qPCR inactive | Fgf4 repress inactive | Bmi1 derepress inactive | A549 cytotox inactive | HepG2 cytotox SP inactive | HEK293 tox SP inactive
O=C1CC(c2ccc3c(c2)OCCO3)Oc2ccc([N+](=O)[O-])cc21 (stereo unspecified)	none
CC(=O)N(C)c1cc([N+](=O)[O-])ccc1OCc1ccccc1	none (no result: AHR act)
CCCNC(=O)N1C[C@H](C)[C@@H](OC)CN(C)C(=O)c2ccc(NC(=O)CCC)cc2OC[C@H]1C	none (no result: AHR act, Wnt bcat act, GAA850 FXN act, MITF act)
CN(C)c1ccc(N=Cc2nc(-c3ccccc3)oc2OC(=O)c2cccc(Br)c2)cc1	esBAF inh 63 (no result: Wnt bcat act) | esBAF Ring1 qPCR inactive | Fgf4 repress inactive | Bmi1 derepress inactive | A549 cytotox inactive | HepG2 cytotox SP inactive | HEK293 tox SP inactive
COC(=O)Cc1ccc(OCc2ccc(Cl)nc2)cc1	esBAF inh 59, MITF act 95 | esBAF Ring1 qPCR inactive | Fgf4 repress inactive | Bmi1 derepress inactive | A549 cytotox inactive | HepG2 cytotox SP inactive | HEK293 tox SP inactive
O=C(c1ccncc1)N(c1ccc(N2CCOCC2)cc1)C(c1ccccc1)c1nc2ccccc2[nH]1 (stereo unspecified)	esBAF inh 48 (no result: AHR act, GAA850 FXN act, MITF act) | esBAF Ring1 qPCR inactive | Fgf4 repress inactive | Bmi1 derepress inactive | A549 cytotox inactive | HepG2 cytotox SP inactive | HEK293 tox SP inactive
Brc1ccccc1-c1nnc(-c2cccnc2)o1	esBAF inh 66 (no result: MITF act) | esBAF Ring1 qPCR inactive | Fgf4 repress inactive | Bmi1 derepress inactive | A549 cytotox inactive | HepG2 cytotox SP inactive | HEK293 tox SP inactive
c1ccc(CCc2nc(-c3cccnc3)no2)cc1	esBAF inh 59 (no result: Wnt bcat act) | esBAF Ring1 qPCR inactive | Fgf4 repress inactive | Bmi1 derepress inactive | A549 cytotox inactive | HepG2 cytotox SP inactive | HEK293 tox SP inactive
CC(Oc1ccc(Br)cc1)c1nc2c3ccccc3nc(=S)n2[nH]1 (stereo unspecified)	none (no result: esBAF inh)
Cc1[nH]c2ccc(OCc3ccccc3)cc2c1CCN1C(=O)OC(C)(C)C1(C)O (stereo unspecified)	none (no result: MITF act)
CO[C@@H]1CN(C)C(=O)c2ccc(NS(=O)(=O)c3ccccc3F)cc2OC[C@@H](C)NC[C@H]1C	none (no result: AHR act, Wnt bcat act, GAA850 FXN act, MITF act)
COc1ccc(C)cc1C1=Nc2ccccc2C1(C)C	none (no result: esBAF inh, Wnt bcat act)
COc1cc(/C=N\n2cnnc2)ccc1OCC(=O)Nc1ccc(C)cc1	none
COc1ccc(N2CCN(C(=O)c3ccc(Cn4c(=S)[nH]c5ccc(N6CCOCC6)cc5c4=O)cc3)CC2)cc1	esBAF inh 68 | esBAF Ring1 qPCR inactive | Fgf4 repress inactive | Bmi1 derepress inactive | A549 cytotox inactive | HepG2 cytotox SP inactive | HEK293 tox SP inactive
CC(C)c1ccc(CNc2ncccn2)cc1	esBAF inh 55 (no result: MITF act) | esBAF Ring1 qPCR inactive | Fgf4 repress inactive | Bmi1 derepress inactive | A549 cytotox inactive | HepG2 cytotox SP inactive | HEK293 tox SP inactive
CC1CCN(c2nc3ccc(C(=O)O)cc3s2)CC1	none (no result: Wnt bcat act)
COc1ccc(S(=O)(=O)Nc2ccc3c(c2)C(=O)N([C@H](C)CO)C[C@@H](C)[C@H](CN(C)C(=O)Nc2ccc(F)cc2)O3)cc1	none (no result: AHR act, Wnt bcat act, GAA850 FXN act, MITF act)
O=C1c2ccccc2CN1c1ccccc1	esBAF inh 55 (no result: MITF act) | esBAF Ring1 qPCR inactive | Fgf4 repress inactive | Bmi1 derepress inactive | A549 cytotox inactive | HepG2 cytotox SP inactive | HEK293 tox SP inactive
NC(=O)c1ccc(N=Cc2c(O)ccc3ccccc23)cc1	none (no result: esBAF inh, MITF act)
Cc1ccccc1S(=O)(=O)N1C[C@H](O)COC[C@H]2O[C@H](CC(=O)N3CCOCC3)CC[C@@H]21	none (no result: AHR act, Wnt bcat act, GAA850 FXN act, MITF act)
N#C/C(=C\c1ccc(Cl)cc1)c1nc(-c2ccco2)cs1	none (no result: esBAF inh)
COc1cccc(S(=O)(=O)Nc2ccc3c(c2)[C@H]2C[C@H](CC(=O)O)O[C@@H](CO)[C@H]2O3)c1	none (no result: AHR act, Wnt bcat act, GAA850 FXN act, MITF act)
Cc1nc(C)c2c(=O)cc(-c3ccccc3)[nH]c2n1	none
C[C@@H]1CN([C@@H](C)CO)S(=O)(=O)c2ccc(C#Cc3ccccc3F)cc2O[C@@H]1CN(C)CC1CC1	none (no result: AHR act, Wnt bcat act, GAA850 FXN act, MITF act)
CC(=O)Oc1ccc(-c2cc3ccccc3oc2=O)cc1	esBAF inh 69 (no result: MITF act) | esBAF Ring1 qPCR inactive | Fgf4 repress inconclusive | Bmi1 derepress inactive | A549 cytotox inactive | HepG2 cytotox SP inactive | HEK293 tox SP inactive
COc1ccc(OC(=O)N(C)C[C@@H]2OCc3ccccc3-c3ccccc3C(=O)N([C@@H](C)CO)C[C@@H]2C)cc1	none (no result: AHR act, Wnt bcat act, GAA850 FXN act, MITF act)
COc1cccc(OCc2cc(C(=O)N(C)C3CCCCC3)no2)c1	esBAF inh 80 (no result: AHR act, MITF act) | esBAF Ring1 qPCR inactive | Fgf4 repress inactive | Bmi1 derepress inactive | A549 cytotox inactive | HepG2 cytotox SP inactive | HEK293 tox SP inactive
COc1ccc(OCc2cc(C(=O)NC(C)Cc3cnccn3)no2)c(Cl)c1 (stereo unspecified)	esBAF inh 61 | esBAF Ring1 qPCR inactive | Fgf4 repress inactive | Bmi1 derepress inactive | A549 cytotox inactive | HepG2 cytotox SP inactive | HEK293 tox SP inactive
C[C@@H]1CN([C@@H](C)CO)C(=O)c2cc(NC(=O)Nc3ccc(F)cc3)ccc2O[C@H]1CN(C)C	none (no result: AHR act, Wnt bcat act, GAA850 FXN act, MITF act)
CCCNC(=O)Nc1ccc2c(c1)C(=O)N(C)C[C@@H](OC)[C@@H](C)CN(C(=O)C1CCOCC1)[C@H](C)CO2	none (no result: AHR act, Wnt bcat act, GAA850 FXN act, MITF act)
COc1cccc(OCc2cc(C(=O)N3CCN(C(C)=O)CC3)no2)c1	esBAF inh 71 | esBAF Ring1 qPCR inactive | Fgf4 repress inactive | Bmi1 derepress inactive | A549 cytotox inactive | HepG2 cytotox SP inactive | HEK293 tox SP inactive
O=C(c1cc2c(s1)-c1ccccc1OC2)N1CCCC1	esBAF inh 76, Wnt bcat act 55 | esBAF Ring1 qPCR inactive | Fgf4 repress inactive | Bmi1 derepress inactive | A549 cytotox inactive | HepG2 cytotox SP inactive | HEK293 tox SP inactive

Screening results deposited in PubChem by several laboratories.
